The results in this text go back to the supplement of paper PMC11732987, “Enantioselective OTUD7B fragment discovery through chemoproteomics screening and high-throughput optimisation” (Communications Chemistry, 2025).

Structures are written as SMILES. Values without a mark were called inactive.

What all share (assay): log2 ratio of Biotin-Ahx-Ub-VS probe labelling (fragment/DMSO); higher = less target engagement (more negative = stronger competition), active = hit call of the paper (q ≤ 0.05, log2 ratio ≤ -1)
Common to all, as to settings: compound concentration: 200 uM; treatment time: 3 h

The target of one experiment is T1, USP19 (UniProt O94966).
T1 sequence (whole entry): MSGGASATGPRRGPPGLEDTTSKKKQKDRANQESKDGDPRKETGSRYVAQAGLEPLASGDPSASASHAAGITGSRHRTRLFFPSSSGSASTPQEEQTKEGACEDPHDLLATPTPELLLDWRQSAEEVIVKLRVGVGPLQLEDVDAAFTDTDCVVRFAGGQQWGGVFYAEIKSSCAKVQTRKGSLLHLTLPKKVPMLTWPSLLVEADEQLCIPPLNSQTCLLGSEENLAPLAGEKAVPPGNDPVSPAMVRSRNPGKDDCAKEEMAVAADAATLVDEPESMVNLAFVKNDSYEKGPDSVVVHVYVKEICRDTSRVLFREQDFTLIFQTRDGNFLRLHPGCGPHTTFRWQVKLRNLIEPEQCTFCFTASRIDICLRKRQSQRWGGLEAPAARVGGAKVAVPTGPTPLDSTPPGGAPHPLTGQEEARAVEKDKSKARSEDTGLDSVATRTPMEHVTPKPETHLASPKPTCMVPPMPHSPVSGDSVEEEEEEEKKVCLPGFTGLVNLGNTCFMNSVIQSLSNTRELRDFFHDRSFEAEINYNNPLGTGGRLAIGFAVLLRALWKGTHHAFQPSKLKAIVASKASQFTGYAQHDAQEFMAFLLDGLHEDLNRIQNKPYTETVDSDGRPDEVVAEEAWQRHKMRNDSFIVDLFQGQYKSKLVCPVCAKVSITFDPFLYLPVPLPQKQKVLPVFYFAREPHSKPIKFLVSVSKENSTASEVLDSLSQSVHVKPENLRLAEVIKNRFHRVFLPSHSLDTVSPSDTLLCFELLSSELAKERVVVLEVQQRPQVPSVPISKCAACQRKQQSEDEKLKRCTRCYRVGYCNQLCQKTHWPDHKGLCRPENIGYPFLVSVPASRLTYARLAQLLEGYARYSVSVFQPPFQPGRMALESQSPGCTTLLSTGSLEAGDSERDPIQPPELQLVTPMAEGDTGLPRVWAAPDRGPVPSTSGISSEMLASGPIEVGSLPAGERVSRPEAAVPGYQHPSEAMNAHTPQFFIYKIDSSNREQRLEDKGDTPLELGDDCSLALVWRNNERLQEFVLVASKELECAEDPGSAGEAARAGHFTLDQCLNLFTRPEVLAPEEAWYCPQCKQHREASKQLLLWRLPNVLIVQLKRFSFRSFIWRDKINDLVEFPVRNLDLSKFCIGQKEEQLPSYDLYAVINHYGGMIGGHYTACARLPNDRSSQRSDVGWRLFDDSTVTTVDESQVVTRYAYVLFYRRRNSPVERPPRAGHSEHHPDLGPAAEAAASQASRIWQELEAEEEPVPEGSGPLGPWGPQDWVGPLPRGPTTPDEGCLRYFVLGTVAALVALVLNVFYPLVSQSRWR
The method in brief:
(§1)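 Values give the average log2 ratio of fragment to vehicle, assessed by unpaired t-test on global-median-normalised Spectronaut label-free quantities. Proteins needed ≥2 unique peptides. HEK293T lysate (495 µg per sample) was treated in triplicate with fragment at 200 µM or vehicle for 3 h and then with Biotin-Ahx-Ub-VS at 0.5 µM final for 1 h. Labelled DUBs were NeutrAvidin-enriched, digested and run by diaPASEF LC-MS/MS.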

The target in another experiment is T2, USP22 (UniProt Q9UPT9).
T2 sequence (whole entry): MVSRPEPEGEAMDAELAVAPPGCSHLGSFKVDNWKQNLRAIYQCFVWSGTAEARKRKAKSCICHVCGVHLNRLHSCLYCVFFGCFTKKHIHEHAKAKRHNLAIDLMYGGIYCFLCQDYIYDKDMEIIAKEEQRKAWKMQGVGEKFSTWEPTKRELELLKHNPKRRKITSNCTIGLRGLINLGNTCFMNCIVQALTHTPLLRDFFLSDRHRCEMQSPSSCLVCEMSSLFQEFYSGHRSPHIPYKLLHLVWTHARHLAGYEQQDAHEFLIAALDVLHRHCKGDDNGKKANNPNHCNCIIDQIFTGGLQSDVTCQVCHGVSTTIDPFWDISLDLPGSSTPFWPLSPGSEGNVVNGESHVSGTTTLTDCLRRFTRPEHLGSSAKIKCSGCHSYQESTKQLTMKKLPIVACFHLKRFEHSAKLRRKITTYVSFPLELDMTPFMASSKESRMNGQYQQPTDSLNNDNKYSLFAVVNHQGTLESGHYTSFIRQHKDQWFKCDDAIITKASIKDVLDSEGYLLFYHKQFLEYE
The gist of the method:
as §1

The target in the next experiment is USP24 (UniProt Q9UPU5). The method in brief: as §1
The next experiment addresses T3, USP25 (UniProt Q9UHP3).
T3 sequence (whole entry): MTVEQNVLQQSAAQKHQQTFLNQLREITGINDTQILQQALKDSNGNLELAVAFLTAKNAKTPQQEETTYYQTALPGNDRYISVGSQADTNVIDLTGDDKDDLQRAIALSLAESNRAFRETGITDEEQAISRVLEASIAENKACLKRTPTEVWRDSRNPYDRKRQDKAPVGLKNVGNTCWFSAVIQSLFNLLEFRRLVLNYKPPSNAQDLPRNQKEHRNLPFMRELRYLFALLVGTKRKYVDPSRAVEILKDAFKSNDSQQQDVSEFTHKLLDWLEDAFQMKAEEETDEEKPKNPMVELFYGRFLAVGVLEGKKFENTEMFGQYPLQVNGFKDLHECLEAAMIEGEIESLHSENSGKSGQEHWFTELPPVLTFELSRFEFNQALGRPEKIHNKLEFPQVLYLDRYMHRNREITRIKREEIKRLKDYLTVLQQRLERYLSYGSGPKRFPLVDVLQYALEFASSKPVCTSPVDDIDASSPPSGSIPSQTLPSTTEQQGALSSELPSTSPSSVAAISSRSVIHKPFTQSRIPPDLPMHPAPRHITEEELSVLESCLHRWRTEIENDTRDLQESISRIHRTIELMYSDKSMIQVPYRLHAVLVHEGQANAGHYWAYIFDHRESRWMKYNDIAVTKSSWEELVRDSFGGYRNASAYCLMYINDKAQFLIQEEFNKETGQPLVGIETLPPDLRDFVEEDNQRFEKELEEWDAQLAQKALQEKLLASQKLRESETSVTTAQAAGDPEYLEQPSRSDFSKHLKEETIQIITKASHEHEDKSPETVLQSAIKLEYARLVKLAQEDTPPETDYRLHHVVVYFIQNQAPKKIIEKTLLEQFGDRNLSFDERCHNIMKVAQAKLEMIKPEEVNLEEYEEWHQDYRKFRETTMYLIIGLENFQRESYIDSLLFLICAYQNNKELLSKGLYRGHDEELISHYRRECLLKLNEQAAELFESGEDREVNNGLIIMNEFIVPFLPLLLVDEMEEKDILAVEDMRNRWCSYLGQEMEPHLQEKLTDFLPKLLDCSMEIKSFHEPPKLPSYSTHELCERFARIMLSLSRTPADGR
The gist of the method:
as §1

A further experiment has as its target T4, USP28 (UniProt Q96RU2).
T4 sequence (whole entry): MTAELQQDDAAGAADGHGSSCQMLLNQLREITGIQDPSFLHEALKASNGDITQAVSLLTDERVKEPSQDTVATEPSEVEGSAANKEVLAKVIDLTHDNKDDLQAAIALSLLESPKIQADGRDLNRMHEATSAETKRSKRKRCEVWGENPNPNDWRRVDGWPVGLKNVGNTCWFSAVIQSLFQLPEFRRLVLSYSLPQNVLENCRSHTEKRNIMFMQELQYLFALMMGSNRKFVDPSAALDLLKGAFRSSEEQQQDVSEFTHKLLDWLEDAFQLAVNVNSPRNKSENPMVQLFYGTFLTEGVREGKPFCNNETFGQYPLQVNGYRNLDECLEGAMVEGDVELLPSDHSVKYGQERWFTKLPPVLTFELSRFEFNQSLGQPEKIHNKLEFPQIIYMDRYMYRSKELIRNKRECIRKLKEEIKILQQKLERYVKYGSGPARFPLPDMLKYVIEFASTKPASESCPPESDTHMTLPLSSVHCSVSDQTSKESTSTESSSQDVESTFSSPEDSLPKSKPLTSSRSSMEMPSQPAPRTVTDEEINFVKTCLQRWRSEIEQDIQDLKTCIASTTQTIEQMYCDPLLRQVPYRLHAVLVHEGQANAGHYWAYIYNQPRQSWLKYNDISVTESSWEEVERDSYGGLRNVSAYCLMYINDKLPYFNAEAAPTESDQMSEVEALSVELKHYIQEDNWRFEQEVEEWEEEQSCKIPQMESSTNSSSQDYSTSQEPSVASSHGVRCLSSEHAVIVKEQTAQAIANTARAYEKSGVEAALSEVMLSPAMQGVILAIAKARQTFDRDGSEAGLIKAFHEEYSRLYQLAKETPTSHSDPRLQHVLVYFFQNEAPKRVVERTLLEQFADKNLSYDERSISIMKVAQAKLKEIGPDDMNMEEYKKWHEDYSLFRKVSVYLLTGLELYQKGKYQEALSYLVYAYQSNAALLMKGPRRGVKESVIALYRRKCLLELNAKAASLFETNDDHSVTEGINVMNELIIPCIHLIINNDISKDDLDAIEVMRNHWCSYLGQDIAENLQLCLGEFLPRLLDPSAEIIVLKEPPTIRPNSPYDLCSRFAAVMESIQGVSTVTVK
The gist of the method: as §1

Chain of USP24 (Q9UPU5 whole entry): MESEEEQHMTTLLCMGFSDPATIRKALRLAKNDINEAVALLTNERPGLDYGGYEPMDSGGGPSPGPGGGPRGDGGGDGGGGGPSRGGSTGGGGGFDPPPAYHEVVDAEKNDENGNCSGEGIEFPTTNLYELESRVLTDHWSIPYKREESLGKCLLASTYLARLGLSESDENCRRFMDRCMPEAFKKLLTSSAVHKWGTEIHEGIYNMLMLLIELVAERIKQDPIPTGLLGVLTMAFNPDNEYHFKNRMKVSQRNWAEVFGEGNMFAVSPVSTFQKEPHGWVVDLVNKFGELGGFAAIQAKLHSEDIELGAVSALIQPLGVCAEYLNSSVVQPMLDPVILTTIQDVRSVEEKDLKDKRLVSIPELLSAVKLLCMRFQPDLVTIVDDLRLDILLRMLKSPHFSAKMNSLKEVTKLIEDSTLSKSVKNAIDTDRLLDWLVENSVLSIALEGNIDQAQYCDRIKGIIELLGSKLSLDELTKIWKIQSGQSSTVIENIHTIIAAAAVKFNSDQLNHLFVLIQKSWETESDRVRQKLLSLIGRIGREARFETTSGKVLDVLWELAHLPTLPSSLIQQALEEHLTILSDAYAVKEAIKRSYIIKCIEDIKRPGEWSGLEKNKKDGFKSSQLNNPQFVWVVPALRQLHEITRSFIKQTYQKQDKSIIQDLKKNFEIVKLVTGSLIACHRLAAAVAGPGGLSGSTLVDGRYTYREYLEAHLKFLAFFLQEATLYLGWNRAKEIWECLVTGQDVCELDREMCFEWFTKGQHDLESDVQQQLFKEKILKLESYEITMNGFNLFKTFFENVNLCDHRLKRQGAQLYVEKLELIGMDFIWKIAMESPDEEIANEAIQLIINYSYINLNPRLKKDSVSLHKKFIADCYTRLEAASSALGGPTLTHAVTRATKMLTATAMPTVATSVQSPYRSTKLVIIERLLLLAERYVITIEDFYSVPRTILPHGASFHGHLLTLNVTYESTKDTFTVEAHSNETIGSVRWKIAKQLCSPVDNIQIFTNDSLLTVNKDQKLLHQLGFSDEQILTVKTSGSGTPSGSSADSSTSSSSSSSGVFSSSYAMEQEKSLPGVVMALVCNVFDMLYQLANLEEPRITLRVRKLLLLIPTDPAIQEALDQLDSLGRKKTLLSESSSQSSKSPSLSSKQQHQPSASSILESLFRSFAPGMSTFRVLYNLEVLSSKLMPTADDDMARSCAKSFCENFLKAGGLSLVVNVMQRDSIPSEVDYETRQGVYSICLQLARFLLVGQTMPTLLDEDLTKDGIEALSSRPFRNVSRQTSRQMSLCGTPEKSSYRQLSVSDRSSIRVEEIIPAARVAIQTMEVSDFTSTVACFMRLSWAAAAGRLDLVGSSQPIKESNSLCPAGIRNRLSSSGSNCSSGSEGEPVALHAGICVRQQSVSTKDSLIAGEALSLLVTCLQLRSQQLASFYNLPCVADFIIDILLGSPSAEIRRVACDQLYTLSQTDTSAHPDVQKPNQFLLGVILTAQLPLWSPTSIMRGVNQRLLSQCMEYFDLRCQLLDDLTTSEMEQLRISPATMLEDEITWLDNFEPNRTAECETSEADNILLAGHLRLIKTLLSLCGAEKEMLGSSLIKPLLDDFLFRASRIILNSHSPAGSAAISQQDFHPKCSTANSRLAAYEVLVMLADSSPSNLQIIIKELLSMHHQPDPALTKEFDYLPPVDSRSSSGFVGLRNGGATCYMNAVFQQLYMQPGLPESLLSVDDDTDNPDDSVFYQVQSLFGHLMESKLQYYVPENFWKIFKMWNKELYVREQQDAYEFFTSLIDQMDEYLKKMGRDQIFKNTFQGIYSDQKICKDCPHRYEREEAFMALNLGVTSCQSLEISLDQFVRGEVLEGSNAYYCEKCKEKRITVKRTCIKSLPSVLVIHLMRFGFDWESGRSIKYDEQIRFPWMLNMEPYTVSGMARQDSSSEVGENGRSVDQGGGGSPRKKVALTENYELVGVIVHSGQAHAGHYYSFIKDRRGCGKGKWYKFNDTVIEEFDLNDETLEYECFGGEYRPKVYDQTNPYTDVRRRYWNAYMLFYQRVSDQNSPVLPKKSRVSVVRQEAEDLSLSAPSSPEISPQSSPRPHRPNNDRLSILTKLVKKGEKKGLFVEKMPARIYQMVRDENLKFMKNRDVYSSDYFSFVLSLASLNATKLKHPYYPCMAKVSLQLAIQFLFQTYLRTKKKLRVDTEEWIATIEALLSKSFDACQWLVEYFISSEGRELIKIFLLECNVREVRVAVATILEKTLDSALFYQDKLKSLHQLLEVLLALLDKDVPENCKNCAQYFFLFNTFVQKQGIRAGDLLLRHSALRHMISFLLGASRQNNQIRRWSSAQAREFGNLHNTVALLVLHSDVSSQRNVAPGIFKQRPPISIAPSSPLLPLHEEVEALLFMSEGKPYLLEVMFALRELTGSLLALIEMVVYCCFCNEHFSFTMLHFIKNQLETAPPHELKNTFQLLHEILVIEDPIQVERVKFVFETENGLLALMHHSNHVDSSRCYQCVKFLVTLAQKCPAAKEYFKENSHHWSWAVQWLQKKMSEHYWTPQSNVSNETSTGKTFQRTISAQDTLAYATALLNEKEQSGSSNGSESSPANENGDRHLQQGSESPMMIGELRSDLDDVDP

Regarding `N#Cc1ccc(Cl)cc1NC(=O)CCl`, the “log2 ratio of Biotin-Ahx-Ub-VS probe labelling” value with USP19 was -0.121; in the experiment with USP22, 0.184; in the experiment with USP24, -0.83; with USP25, -0.912; with USP28, -1.49 (active).
